# Laboratory results: PubChem BioAssay AID652016 (National Center for Advancing Translational Sciences (NCATS), 2013)
# Inconclusive results are not listed. A call without a number means that no potency is given here. Activity calls are given as the source filed them. Calls come from the whole dose curve; as a rule, active = well fitted inhibition curve with a large enough effect; inconclusive = small, poorly fitted or top-dose-only effect; inactive = flat fitted curve, though single readings scatter.
# Biological target: Luciferin 4-monooxygenase (Photinus pyralis) (UniProt P08659)
# Assay: qHTS Assay for Inhibitors of Firefly Luciferase from the GSK Published Protein Kinase Inhibitor Set
# Settings: purified firefly luciferase, luminescence inhibition; series mostly up to 57.5 µM
# Method in brief: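 Purified P. pyralis luciferase, 10nM, with 10uM D-luciferin and 10uM ATP in 50mM Tris acetate pH 7.5, 10mM Mg acetate, 0.01% Tween-20, 0.05% BSA. Titration ~60uM to 300pM; luminescence read after about 5 min.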
# Potency is the fitted concentration of half-maximal effect.
# Chain of Luciferin 4-monooxygenase (Photinus pyralis) (P08659 whole entry, looked up): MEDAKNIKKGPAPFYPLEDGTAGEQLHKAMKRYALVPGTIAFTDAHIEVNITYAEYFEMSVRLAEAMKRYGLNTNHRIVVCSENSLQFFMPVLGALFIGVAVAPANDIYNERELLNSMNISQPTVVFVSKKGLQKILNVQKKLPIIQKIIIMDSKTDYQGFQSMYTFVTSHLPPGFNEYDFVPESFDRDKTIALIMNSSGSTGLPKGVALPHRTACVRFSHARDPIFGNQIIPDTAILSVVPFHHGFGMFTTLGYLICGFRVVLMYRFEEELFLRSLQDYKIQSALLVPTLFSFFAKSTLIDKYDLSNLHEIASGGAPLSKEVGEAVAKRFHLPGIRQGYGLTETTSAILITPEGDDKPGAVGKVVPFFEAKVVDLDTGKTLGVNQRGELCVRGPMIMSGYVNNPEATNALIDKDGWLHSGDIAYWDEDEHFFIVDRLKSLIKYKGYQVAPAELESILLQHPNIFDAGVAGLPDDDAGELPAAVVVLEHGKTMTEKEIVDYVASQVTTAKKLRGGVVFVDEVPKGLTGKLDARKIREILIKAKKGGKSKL
row,SMILES,Potency
1,CCc1nccc2c1nc(-c1nonc1N)n2CC,inactive
2,NS(=O)(=O)c1ccc(N=Nc2c(O)[nH]c3ccc(C(=O)NCc4ccncc4)cc23)cc1,inactive
3,COc1cccc(-n2nc(C)c3c(NN=C(C)c4ccncc4)ncnc32)c1,inactive
4,O=C1Nc2ccc(I)cc2C1=Cc1cc(Br)c(O)c(Br)c1,inactive
5,O=C1NC(=O)C(c2cccc(Cl)c2)=C1Nc1ccc(Cl)c(C(=O)O)c1,inactive
6,Cc1cccc(Nc2ncc(-c3ccccc3)o2)c1,580 nM (active)
7,Cn1c(-c2nonc2N)nc2cnccc21,inactive
8,CN(C)CCOc1ccc(-c2cc(-c3ccc4c(c3)CCC4=NO)c(-c3ccncc3)o2)cc1,inactive
9,CCOc1nccc2c1nc(-c1nonc1N)n2CC,inactive
10,COc1cc2ncn(-c3cc(OCc4ccccc4S(C)(=O)=O)c(C#N)s3)c2cc1OC,inactive
11,NS(=O)(=O)c1cccc(-c2cc3ccncc3cc2OCc2ccccc2)c1,inactive
12,CCn1c(-c2nonc2N)nc2cnc(Oc3cccc(NC(=O)c4ccc(N(C)C)cc4)c3)cc21,1030 nM (active)
13,NC(=O)CCc1ccccc1Oc1nccc(-c2c(-c3ccc(F)cc3)ncn2C2CCNCC2)n1,inactive
14,O=C(OC1CNC(C#Cc2cc3ncnc(Nc4ccc5c(ccn5Cc5cc(F)ccc5F)c4)c3s2)C1)N1CCOCC1 (stereo not drawn),inactive
15,CC(C)c1ccc2c(N=Nc3ccc(S(N)(=O)=O)cc3)c(O)[nH]c2c1,inactive
16,NC(=O)c1sc(-n2cnc3ccccc32)cc1OCc1ccccc1Br,inactive
17,Cc1cc(Cl)cc2c(N=Nc3ccc(S(N)(=O)=O)cc3)c(O)[nH]c12,inactive

row,SMILES,Potency
1,NC(=O)c1sc(-n2cnc3ccc(C(F)(F)F)cc32)cc1OCc1ccccc1Br,inactive
2,COc1cc(Nc2ncc(-c3ccccc3)o2)cc(OC)c1,6510 nM (active)
3,CCN1CCC(C(=O)Nc2n[nH]c3nnc(-c4cccc(F)c4F)cc23)CC1,inactive
4,CCS(=O)(=O)c1ccc(OC)c(Nc2ncc(-c3cccc(-c4ccccc4F)c3)o2)c1,inactive
5,Fc1cccc(COc2ccc(Nc3ncnc4sc(-c5ccco5)cc34)cc2Cl)c1,inactive
6,COc1cc(N2CCN(C(C)C)CC2)ccc1Nc1nc(Nc2ccc(F)cc2C(=O)NCC(O)CO)c2cc[nH]c2n1 (stereo not drawn),inactive
7,N#Cc1c(NC(=O)c2ccc(F)cc2)sc2c1CCCC2,919 nM (active)
8,O=C1NC(=O)C(c2ccc(Cl)cc2)=C1Nc1ccc(Cl)c(C(=O)O)c1,inactive
9,CCn1c(-c2nonc2N)nc2cncc(C(=O)N3CCNCC3)c21,inactive
10,CCS(=O)(=O)c1ccc(OC)c(Nc2ncc(-c3cccc(C(C)=O)c3)o2)c1,inactive
11,CCn1c(-c2nonc2N)nc2ccccc21,inactive
12,Fc1ccc(-c2cc(-c3cn[nH]c3-c3ccccn3)ccn2)cc1,inactive
13,CCn1c(-c2nonc2N)nc2ccncc21,inactive
14,Nc1nc(-c2ccccn2)c(-c2ccc3ncccc3n2)s1,32600 nM (active)
15,COc1cc(Nc2ncc(-c3ccccc3)o2)cc(OC)c1OC,inactive
16,CC(=Nc1ccc(S(N)(=O)=O)cc1)c1c(O)[nH]c2ccccc12,3660 nM (active)
